Results on 33 molecules are retold here after PubChem BioAssay (NCI).

About 83,000 compounds went through this panel and 20% of them were active in at least one assay; those are over-represented in the sample as a whole.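 Single-concentration screen, 48 h exposure, 96-well plates. Endpoint: percent growth. Below 10 = active.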 Activity calls are given as the source filed them.

The subject of the assay is TK-10 renal. Kind of assay: NCI-60 one-dose screen, 48 h (100 = growth as untreated, 0 = no growth, -100 = all killed). Conditions: 10 µM unless noted.
On to `Cn1cc(-c2csc(-c3ccc(Cl)cc3)n2)c2cccnc21`, for which the growth is -26.1% [100 µM] (active).
With `COc1cc(-c2nc(SCCC(C)C)nc(Nc3ccccc3Cl)c2C#N)cc(OC)c1OC` the figure was 125% (inactive).
With `CCn1c(=S)[nH]c2c(=O)n(C)c(=O)n(C)c21` the figure was 108% (inactive); with `c1ccc(CNc2c3ccccc3nc3ccccc23)cc1`, 48.7% (inactive); with `COCCn1c(-c2csc(-c3cn(C)c4ccc(OC)cc34)n2)cc2cccnc21`, 43.6% (inactive).
With `CCOC(=O)CSc1ncnc2c1c(-c1ccccc1)c(-c1ccccc1)n2-c1ccc(C)cc1` the figure was 78.5% (inactive); with `COc1cc2oc(-c3cccc(NC(=O)c4cccc(Br)c4)c3)cc(=O)c2c(OC)c1OC`, 65.5% (inactive); with `Cc1ccc(Cl)cc1Nc1nc(C(F)(F)F)ccc1C(=O)N/N=C/c1cccnc1`, 24.3% (inactive).
For the molecule `Cn1c(=O)c2c(nc(NC3=NS(=O)(=O)c4ccccc43)n2CC(=O)N2CCc3ccccc32)n(C)c1=O`, the growth was 108% (inactive).
Under `Cc1cccc(Cl)c1NC(=O)c1ccc2nc(NC(=O)NCCN(C)C)sc2c1` stands 111% (inactive).
Under `CCOC(=O)c1c(C)nc2c(c1N)CC(=O)N2Cc1cc(F)cc(Cl)c1` stands 92.1% (inactive); under `COC(C(=O)[C@@H](O)[C@@H](C)O)[C@@H]1Cc2cc3cc(O[C@H]4C[C@@H](O[C@H]5C[C@@H](O)[C@H](O)C(C)O5)[C@H](O)C(C)O4)cc(O)c3c(O)c2C(=O)[C@H]1O[C@H]1C[C@@H](O[C@H]2C[C@@H](O[C@H]3C[C@@H](OC)[C@H](O)C(C)O3)[C@@H](O)C(C)O2)[C@H](O)C(C)O1` (stereo partly drawn), 59.5% (inactive); under `CN([O-])c1nc(N(C)[O-])nc(N2CCOCC2)n1.CN([O-])c1nc(N(C)[OH2+])nc(N2CCOCC2)n1.[Fe+3]`, 110% [100 µM] (inactive).
Under `CCOP(=O)(OCC)c1nc(-c2ccccc2)oc1NCc1cccnc1` stands 101% (inactive).
`CCn1c(SCC(=O)c2ccc(Br)cc2)nnc1-c1ccncc1`: the growth was 116% (inactive).
`CCCCNc1ccc(C#N)c(OCCN(CC)CC)c1`: the growth was 108% (inactive).
For `N#Cc1c(-c2ccc(Cl)cc2)nc(NN=Cc2cccc(O)c2)nc1N1CCOCC1`, the growth is 79% (inactive).
With `CS(=O)(=O)Nc1cc(-c2ccc3ncnc(Nc4c(Cl)ccc5c4OCO5)c3c2)cnc1Cl` the figure was -59.4% (active).
With `Fc1cccc(CNc2c3ccccc3nc3ccccc23)c1F` the figure was 89.2% (inactive); with `COC(=O)CNC(=O)[C@H](Cc1ccccc1)NCc1ccncc1`, 88.5% (inactive); with `O=C(NCCCN1CCOCC1)c1cccc(N2C(=O)/C(=C/c3ccc(F)cc3)SC2=S)c1`, 100% (inactive).
Turning to `O=[N+]([O-])/C(=C/C=C/c1ccccc1)c1ccccc1`, the growth was 91.1% (inactive).
As to `Cn1cc(-c2csc(-c3c[nH]c4ccc(Br)cc34)n2)c2cnccc21`, the growth was -83.9% (active).
Turning to `C=C(C)[C@@H]1CC[C@]2(C(=O)N3CCN(C)CC3)CC[C@]3(C)[C@H](CC[C@@H]4[C@@]5(C)CC(=C/c6ccncc6)/C(=N/O)C(C)(C)[C@@H]5CC[C@]43C)[C@@H]12`, the growth is 85.2% (inactive).
With `COc1cc(N2C(=O)[C@H](O)C2c2ccc(SC)cc2)cc(OC)c1OC` (stereo partly drawn) the figure was 40.7% (inactive); with `CCCCC(=O)c1ccco1`, 96% (inactive); with `C=C(C)[C@@H]1CC[C@]2(C)[C@H](CC=C3[C@@H]4[C@H](C)[C@@H](C)CC[C@]4(CO)CC[C@]32C)[C@@]1(C)CCCN`, -68.3% (active).
With `COc1ccc2[nH]cc(-c3nc(-c4c[nH]c5ccncc45)cs3)c2c1` the figure was 71.1% (inactive); with `Oc1ccc(CN2CCC(N3CCCCC3)CC2)c2cccnc12`, -58.5% (active); with `CC(C)(C)c1cc(-c2nc3ccc(N4CCN(S(C)(=O)=O)CC4)cc3[nH]2)cc(C(C)(C)C)c1O`, 90.4% (inactive).
Under `COc1ccc2c(c1)c(-c1noc(C(=O)c3cn(C)c4ccc(Br)cc34)n1)cn2C` stands 103% (inactive); under `C[C@H](NC(=O)[C@@H](C)N)[C@H](Oc1ccc2c(cnn2-c2ccc(F)cc2)c1)c1ccc2c(c1)OCCO2`, 70.5% (inactive); under `C=C(C)[C@@H]1CC[C@]2(C(=O)O)CC[C@]3(C)[C@H](CC[C@@H]4[C@@]5(C)C[C@@H](Cc6cn(CCO[C@@H]7O[C@H](COC(C)=O)[C@H](OC(C)=O)[C@H](OC(C)=O)[C@H]7OC(C)=O)nn6)[C@H](O)C(C)(C)[C@@H]5CC[C@]43C)[C@@H]12`, 79.3% (inactive).
